“And” between values parts separate entries of the source, which are not always exact repeats. Identical values can stand only once. Inconclusive results are not listed. The source made the active and inactive calls. Unless noted, the call rests on the fitted dose curve; in most records, active means well fitted curve in the direction sought with a large enough effect; inconclusive means small, poorly fitted or top-dose-only effect, or another doubt; inactive means no such curve, though single readings can be large; an effect the other way counts as inactive or inconclusive.
Assays:
[1] = Cell Viability - LYMP2-024 (AID 988);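 further: plate controls were DMSO only for no effect and 92 µM tetraoctylammonium bromide for full effect; nearly all actives have a fitted effect of over 60% in size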
Summary of the method: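 qHTS cytotoxicity, human lymphoblastoid line, complete medium; 24 h cpd treatment, 37 C; CellTiter-Glo ATP luminescence readout; tetraoctylammonium bromide positive control; AC50 via Hill fit.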

[2] = Cell Viability - LYMP2-026 (AID 989);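 further: cells exposed to compound for 24 h at 37 °C; on the % scale 0 is the no-effect control and ±100 the full control effect; nearly all actives have a fitted effect of over 50% in size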
Summary of the method: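 Cells are seeded at 2500 per well and held 5 hr at 37 C. Compounds are added in concentration series for 24 hr, then CellTiter-Glo reagent is applied and luminescence read.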

[3] = Cell Viability - LYMP1-002 - Assay at 24 hr (AID 993); further: on the % scale 0 is the no-effect control and ±100 the full control effect
Summary of the method: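 Acute toxicity is measured as concentration-dependent loss of cellular ATP in a human lymphoblastoid line (Coriell LYMP1-002) after 24 h treatment in complete medium. ATP is quantified by luciferase luminescence and AC50 derived by Hill modelling.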

[4] = Cell Viability - LYMP1-002 - Assay at 40 hr (AID 994);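 further: 0% = DMSO only and full inhibition = 92 µM tetraoctylammonium bromide; nearly all actives have a fitted effect of over 60% in size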
Summary of the method: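 Cells are plated at 2500 per well and rested 5 hr at 37 C. Compounds are added and incubated 40 hr at 37 C. CellTiter-Glo reagent is added for 30 min at room temperature before luminescence is read.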

[5] = target: Alpha-galactosidase A (Homo sapiens) (UniProt P06280); assay: Counterscreen for Glucocerebrosidase Inhibitors: qHTS Assay for Human alpha-Galactosidase at pH 4.5 (AID 992); further: 0% is about no effect
Alpha-galactosidase A (Homo sapiens), sequence (P06280 whole entry, looked up): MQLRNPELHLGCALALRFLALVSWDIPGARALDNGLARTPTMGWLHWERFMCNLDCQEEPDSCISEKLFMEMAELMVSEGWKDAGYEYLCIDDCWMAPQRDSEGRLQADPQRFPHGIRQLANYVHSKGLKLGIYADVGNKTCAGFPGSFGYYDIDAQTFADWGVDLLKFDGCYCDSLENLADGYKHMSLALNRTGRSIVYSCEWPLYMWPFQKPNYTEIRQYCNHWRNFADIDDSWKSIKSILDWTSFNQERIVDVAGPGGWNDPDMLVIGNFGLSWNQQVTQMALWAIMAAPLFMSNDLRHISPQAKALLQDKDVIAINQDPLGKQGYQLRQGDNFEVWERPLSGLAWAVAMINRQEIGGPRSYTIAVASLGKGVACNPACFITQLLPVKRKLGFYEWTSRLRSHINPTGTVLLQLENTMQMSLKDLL
Summary of the method: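 Fluorogenic 1536-well qHTS at pH 4.5 (citrate, Tween-20): 2 nM enzyme, 80 uM 4-MU-alpha-galactoside, 20 min room temperature, NaOH/glycine stop. Titration 0.7 nM to 77 uM, data normalized to no-enzyme and full-activity controls, Hill-fitted AC50.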

[6] = target: alpha-glucosidase (Oryza sativa, rice) (UniProt Q653V4); assay: Counterscreen for Glucocerebrosidase Inhibitors: qHTS Assay for Rice alpha-Glucosidase at pH 5.0 (AID 997);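 further: 0% = full activity with enzyme and -100% = basal without enzyme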
Summary of the method: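 Endpoint fluorogenic assay at pH 5.0: compounds (0.7 nM to 77 uM) titrated against 4 nM rice enzyme and 400 uM 4-MU-alpha-glucoside for 20 min at room temperature; NaOH/glycine stop, read ex 365/em 440 nm, Hill-fitted AC50.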

[7] = qHTS Assay for Lipid Storage Modulators (AID 1519; calls by dose curve); details: Drosophila S3 cells, BODIPY lipid droplet/cell ratio, laser cytometry, cells loaded with oleic acid
Summary of the method: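 Cells seeded at 5,000 per well were treated with compounds over a concentration series and loaded with oleic acid (400 uM, as added). Lipid droplet fluorescence (488 nm excitation, 500-530 nm channel) was read by laser-scanning cytometry and normalized to 20 uM Triacsin C.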

[8] = target: DNA repair nuclease/redox regulator APEX1 (Homo sapiens) (UniProt P27695); assay: qHTS Validation Assay for Inhibitors of the Human Apurinic/apyrimidinic Endonuclease 1 (APE1) (AID 1705;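 further: TAMRA fluorescence gain over two minutes as APE1 cuts a quenched THF abasic duplex; on the % scale 0 is the no-effect control and ±100 the full control effect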)
DNA repair nuclease/redox regulator APEX1 (Homo sapiens), sequence (P27695 whole entry, looked up): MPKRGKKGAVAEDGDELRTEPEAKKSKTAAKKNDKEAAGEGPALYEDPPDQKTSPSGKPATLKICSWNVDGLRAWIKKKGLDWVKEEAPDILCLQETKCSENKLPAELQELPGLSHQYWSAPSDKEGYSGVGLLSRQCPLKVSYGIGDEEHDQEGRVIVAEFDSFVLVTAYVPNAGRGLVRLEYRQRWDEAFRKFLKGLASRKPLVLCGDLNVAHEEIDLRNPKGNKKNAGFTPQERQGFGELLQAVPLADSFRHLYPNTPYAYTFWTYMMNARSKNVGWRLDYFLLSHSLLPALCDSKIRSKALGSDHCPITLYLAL
Summary of the method: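 Substrate: 50 nM final fluorophore/quencher THF-abasic duplex. Enzyme preincubated with compounds 15 min, RT. Progress derived from fluorescence difference, third minus first kinetic read.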

[9] = Counterscreen for APE1 Inhibitors: Fluorescent Dye Displacement Validation Assay (AID 1707);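 further: plate controls were ThO with dsDNA and no compound for no effect and ThO without dsDNA for full effect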
Summary of the method: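 Counterscreen flags promiscuous DNA binders: compounds displacing ThO from duplex DNA (abasic THF site, 50 nM) reduce 540 nm emission (480 nm excitation). ThO 250 nM final; Tris-HCl pH 7.5 with NaCl, MgCl2 and Tween-20.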

[10] = target: Endonuclease 4 (Escherichia coli (strain K12)) (UniProt P0A6C1); assay: Counterscreen for APE1 Inhibitors: qHTS Validation Assay for Inhibitors of Endonuclease IV (AID 1708); further: on the % scale 0 is the no-effect control and ±100 the full control effect
Summary of the method: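 Enzyme (2 nM) + compound, 15 min RT; add 50 nM TAMRA/BHQ-2 THF-site dsDNA; kinetic read ex525/em598, 3 reads/60 s; activity = read 3 − read 1. Buffer Tris pH 7.5, 50 mM NaCl, 2 mM MgCl2, DTT, Tween-20.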

[11] = qHTS for differential inhibitors of proliferation of Plasmodium falciparum line 7G8 (AID 1815);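 further: parasite growth measured after three days of incubation; plate controls were vehicle wells for no effect and reference inhibitor wells for full effect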
[12] = qHTS for differential inhibitors of proliferation of Plasmodium falciparum line GB4 (AID 1816);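 further: parasite growth measured after 72 h incubation; 0% = vehicle DMSO and -100% = reference inhibitor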
[13] = qHTS for differential inhibitors of proliferation of Plasmodium falciparum line 3D7 (AID 1876);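 further: parasite growth measured after three days of culture; 0% = vehicle wells and -100% = reference inhibitor wells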
[14] = qHTS for differential inhibitors of proliferation of Plasmodium falciparum line D10 (AID 1877);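 further: parasites grown with compound for 72 h before DNA staining; plate controls were vehicle wells for no effect and reference inhibitor wells for full effect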
[15] = qHTS for differential inhibitors of proliferation of Plasmodium falciparum line Dd2 (AID 1882);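 further: plate controls were DMSO vehicle for no effect and 0.29 µM artemisinin for full effect; nearly all actives have a fitted effect of over 65% in size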
Summary of the method: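 SYBR Green DNA fluorescence (ex 485, em 535 nm) after overnight lysis quantifies parasite growth; compound exposure lasted 72 h at 37 C on infected red cells at 2.5% hematocrit, 0.3% parasitemia (final). Artemisinin 0.29 uM and vehicle wells define normalization.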

[16] = qHTS for differential inhibitors of proliferation of Plasmodium falciparum line W2 (AID 1883);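 further: parasites grown with compound for 72 h before lysis and staining; 0% = vehicle wells and -100% = control inhibitor wells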
[17] = qHTS for differential inhibitors of proliferation of Plasmodium falciparum line HB3 (AID 1886);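 further: parasites grown with compound for 72 h before SYBR Green readout; plate controls were vehicle for no effect and reference inhibitor for full effect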
[18] = target: Ferritin light chain (Equus caballus) (UniProt P02791); assay: qHTS Validation Assay for Identification of Novel General Anesthetics (AID 2323); further: on the % scale 0 is the no-effect control and ±100 the full control effect
Ferritin light chain (Equus caballus), sequence (P02791 2-175 limits assumed): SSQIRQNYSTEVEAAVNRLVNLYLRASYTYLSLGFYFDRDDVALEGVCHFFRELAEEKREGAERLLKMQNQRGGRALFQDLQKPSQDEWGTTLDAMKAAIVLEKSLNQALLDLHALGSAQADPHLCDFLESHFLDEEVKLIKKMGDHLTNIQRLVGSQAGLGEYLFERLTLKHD
Summary of the method: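 Normalized fluorescence response, scaled between free 1-AMA and 1-AMA/apoferritin complex, fitted to a four-parameter Hill equation for concentration-effect values. Binding mix: 10 uM horse-spleen apoferritin, 50% saturated 1-AMA in PBS; read 380/535 nm after 10 min.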

[19] = target: ATP-dependent DNA helicase Q1 (Homo sapiens) (UniProt P46063); assay: qHTS Validation Assay for Inhibitors of RecQ-Like Dna Helicase 1 (RECQ1) (AID 2353);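 further: plate controls were DMSO vehicle for no effect and enzyme-free control for full effect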
ATP-dependent DNA helicase Q1 (Homo sapiens), sequence (P46063 whole entry, looked up): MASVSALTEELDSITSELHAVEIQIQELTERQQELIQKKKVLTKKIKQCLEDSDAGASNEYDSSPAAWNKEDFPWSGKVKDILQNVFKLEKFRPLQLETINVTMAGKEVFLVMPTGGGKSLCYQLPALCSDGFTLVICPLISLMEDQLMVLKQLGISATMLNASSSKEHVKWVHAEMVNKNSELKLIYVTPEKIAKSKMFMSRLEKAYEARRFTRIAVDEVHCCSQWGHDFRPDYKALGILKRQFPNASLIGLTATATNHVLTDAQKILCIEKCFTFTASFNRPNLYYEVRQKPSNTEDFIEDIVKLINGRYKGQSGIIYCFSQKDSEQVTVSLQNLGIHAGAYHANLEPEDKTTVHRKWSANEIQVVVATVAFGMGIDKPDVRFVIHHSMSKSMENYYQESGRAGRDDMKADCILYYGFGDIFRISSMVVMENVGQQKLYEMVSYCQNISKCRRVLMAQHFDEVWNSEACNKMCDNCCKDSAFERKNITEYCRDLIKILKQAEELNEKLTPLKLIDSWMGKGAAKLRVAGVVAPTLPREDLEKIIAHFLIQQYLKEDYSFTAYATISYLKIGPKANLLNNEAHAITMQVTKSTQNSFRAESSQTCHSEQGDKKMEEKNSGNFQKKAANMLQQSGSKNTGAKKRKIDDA
Summary of the method: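 RECQ1T1 50 nM; forked duplex (20 bp + 30-nt ss tails) 200 nM, ATP 2 mM final; pH 8.0, 2 mM MgCl2, 2.5 ug/ml poly(dI-dC); 15 min compound preincubation; discontinuous kinetic read over 2 h at RT.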

[20] = Validation screen for small molecules that induce DNA re-replication in MCF 10A normal breast cells (AID 463097); further: 0% is about no effect; nearly all actives have a fitted effect of over 60% in size
Summary of the method: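 Following 48 hr compound incubation (37 C, 5% CO2), MCF 10A cells receive Hoechst for 40 min at 37 C. Nuclei are then scanned (excitation 405 nm, emission 500-530 nm) for total fluorescence intensity.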

[21] = measured here: cell count channel max response
[22] = measured here: lipid channel max response

In the case of `CCCCCCCC(=O)OCC(COC(=O)CCCCCCC)OC(=O)CCCCCCC`, the outcome [1] is reported as “inactive”, the outcome [2] is reported as “inactive” and the outcome [3] is reported as “inactive”. For the same compound, the outcome [4] was “inactive”.

With `NC(=O)CC[C@@H](N)C(=O)O` the outcome [5] was “inactive” and the outcome [6] was “inactive”.

With `O=C(c1ccccc1)C(O)c1ccccc1` (stereo unspecified) the outcome [1] was “inactive”, the outcome [2] was “inactive” and the outcome [3] was “inactive”. The outcome [4] was “inactive”.

With `Cc1cccc(Nc2ccccc2C(=O)O)c1C` the activity change, negative = inhibition ([7]; at 25.7 µM (top of the series)) was -1.13% (inactive), the activity change, negative = inhibition ([7]; at 57.5 µM (top of the series)) was 13.8% (inactive) and the max response [7, 21] was -7.11% and 0.438%. The max response [7, 22] was -8.71% and 19.7%.

In the case of `CC(=O)OCC(COC(C)=O)OC(C)=O`, the outcome [1] is reported as “inactive”, the outcome [2] is reported as “inactive” and the outcome [3] is reported as “inactive”. For the same compound, the outcome [4] was “inactive”.

In the case of `CCS(=O)(=O)CCn1c([N+](=O)[O-])cnc1C`, the activity change, negative = inhibition ([7]; at 25.7 µM (top of the series)) is reported as -0.644% (inactive), the activity change, negative = inhibition ([7]; at 57.5 µM (top of the series)) is reported as 8.24% (inactive) and the max response [7, 21] is reported as -6.2% and 14.4%. The max response [7, 22] was -8.29% and 29%.

In the case of `CCCCOC(=O)c1ccc(N)cc1`, the outcome [1] is reported as “inactive”, the outcome [2] is reported as “inactive” and the outcome [3] is reported as “inactive”. For the same compound, the outcome [4] was “inactive”, the activity change, negative = inhibition ([7]; at 25.7 µM (top of the series)) was 0.621% (inactive) and the max response [7, 21] was -14.7%. The max response [7, 22] was -12.8%.

For `CN1C(C)(C)CCCC1(C)C`, the outcome [5] was “inactive”, the outcome [6] was “inactive” and the activity change, negative = inhibition ([7]; at 25.7 µM (top of the series)) was 0.627% (inactive). For the same compound, the activity change, negative = inhibition ([7]; at 57.5 µM (top of the series)) was 10.8% (inactive), the max response [7, 21] was 4.18% and 13.7% and the max response [7, 22] was 5.5% and 25.7%. The outcome [8] was “inactive”, the outcome [9] was “inactive” and the outcome [10] was “inactive”. For the same compound, the outcome [11] was “inactive”, the outcome [12] was “inactive” and the outcome [13] was “inactive”. The outcome [14] was “inactive”, the outcome [15] was “inactive” and the outcome [16] was “inactive”. The outcome [17] was “inactive”, the outcome [18] was “inactive” and the outcome [19] was “inactive”. For the same compound, the outcome [20] was “inactive”.

With `O=C1C(c2[nH]c3ccccc3c2O)=Nc2ccccc21` the outcome [1] was “inactive”, the outcome [2] was “inactive” and the outcome [3] was “inactive”. For the same compound, the outcome [4] was “inactive”.

With `Cc1c(N(C)C)c(=O)n(-c2ccccc2)n1C` the outcome [1] was “inactive”, the outcome [2] was “inactive” and the outcome [3] was “inactive”. For the same compound, the outcome [4] was “inactive”, the activity change, negative = inhibition ([7]; at 25.7 µM (top of the series)) was -4.33% (inactive) and the max response [7, 21] was -0.692%. The max response [7, 22] was -4.11%.

In the case of `CCCCCC(N)=O`, the outcome [1] is reported as “inactive”, the outcome [2] is reported as “inactive” and the outcome [3] is reported as “inactive”. The outcome [4] was “inactive”.

For `Cc1cc(C)nc(NS(=O)(=O)c2ccc(N)cc2)n1`, the outcome [1] was “inactive”, the outcome [2] was “inactive” and the outcome [3] was “inactive”. The outcome [4] was “inactive”.

With `NS(=O)(=O)c1cc2c(cc1C(F)(F)F)NCNS2(=O)=O` the activity change, negative = inhibition ([7]; at 25.7 µM (top of the series)) was -1.44% (inactive), the activity change, negative = inhibition ([7]; at 57.5 µM (top of the series)) was 2.96% (inactive) and the max response [7, 21] was -0.735% and 18.6%. For the same compound, the max response [7, 22] was -2.63% and 23.7%.

In the case of `CC(=O)Nc1ccccc1`, the outcome [1] is reported as “inactive”, the outcome [2] is reported as “inactive” and the outcome [3] is reported as “inactive”. The outcome [4] was “inactive”, the activity change, negative = inhibition ([7]; at 57.5 µM (top of the series)) was 8.44% (inactive) and the max response [7, 21] was 6.17%. It also gave a max response [7, 22] of 17.6%.

In the case of `CC(=O)NS(=O)(=O)c1ccc(N)cc1`, the outcome [1] is reported as “inactive”, the outcome [2] is reported as “inactive” and the outcome [3] is reported as “inactive”. The outcome [4] was “inactive”, the activity change, negative = inhibition ([7]; at 25.7 µM (top of the series)) was -1.25% (inactive) and the activity change, negative = inhibition ([7]; at 57.5 µM (top of the series)) was 7% (inactive). For the same compound, the max response [7, 21] was 0.487% and 9.27% and the max response [7, 22] was -1.3% and 19.7%.

— PubChem BioAssay (NCATS)
